Values joined by “and” are separate entries in the source; they are usually repeats but may differ in a detail not shown here. Identical values can stand only once. In all, about 5,500 compounds went through this assay and about 2,000 (36%) were called active. Roughly 18% stayed inconclusive and do not appear here. Rule as the data show it: active = normalized growth mostly below about 0.91 (no sharp cut-off); inconclusive = no clear call, values can overlap the other calls; inactive = mostly above about 0.92. Some of the results follow.
Assay: chemical genetic growth profiling, strain panel (AID 1159580);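 also: tested at 20 µM; growth read once vehicle control cultures reached saturation at 30 °C; 1 = growth at the plate median or of vehicle wells; lower values mean less growth of the strain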
Settings: growth OD

Measured: normalized growth

COc1c2c(cc3c1OCO3)CC[N+](C)=C2
inactive: S. cerevisiae deletion strains, locus YAL013W, strain DEP1, hits give low values 1 | S. cerevisiae deletion strains, locus YAL021C, strain ccr4, hits give low values 0.977 | S. cerevisiae deletion strains, locus YAL026C, strain drs2, hits give low values 0.995 | S. cerevisiae deletion strains, locus YAL030W, strain snc1, hits give low values 0.994 | S. cerevisiae deletion strains, locus YBL061C, strain skt5, hits give low values 1.01 | S. cerevisiae deletion strains, locus YBR009C, strain hhf1, hits give low values 0.984 | S. cerevisiae deletion strains, locus YBR021W, strain FUR4, hits give low values 1.02 | S. cerevisiae deletion strains, locus YBR023C, strain chs3, hits give low values 1.01 | S. cerevisiae deletion strains, locus YBR171W, strain sec66, hits give low values 0.997 | S. cerevisiae deletion strains, locus YBR229C, strain ROT2, hits give low values 0.999 | S. cerevisiae deletion strains, locus YBR231C, strain swc5, hits give low values 1.03 | S. cerevisiae deletion strains, locus YBR279W, strain paf1, hits give low values 1 | S. cerevisiae deletion strains, locus YCL011C, strain gbp2, hits give low values 0.986 | S. cerevisiae deletion strains, locus YCL016C, strain dcc1, hits give low values 0.974 | S. cerevisiae deletion strains, locus YCL029C, strain bik1, hits give low values 0.993 | S. cerevisiae deletion strains, locus YCL069W, strain vba3, hits give low values 0.99 | S. cerevisiae deletion strains, locus YCR088W, strain abp1, hits give low values 1 | S. cerevisiae deletion strains, locus YDL005C, strain med2, hits give low values 1 | S. cerevisiae deletion strains, locus YDL035C, strain GPR1, hits give low values 1.01 | S. cerevisiae deletion strains, locus YDL040C, strain nat1, hits give low values 1.01 | S. cerevisiae deletion strains, locus YDL074C, strain BRE1, hits give low values 1.04 | S. cerevisiae deletion strains, locus YDL101C, strain DUN1, hits give low values 1.02 | S. cerevisiae deletion strains, locus YDL134C, strain PPH21, hits give low values 1.05 | S. cerevisiae deletion strains, locus YDL185W, strain tfp1, hits give low values 1.01 | S. cerevisiae deletion strains, locus YDL192W, strain arf1, hits give low values 1 | S. cerevisiae deletion strains, locus YDR001C, strain nth1, hits give low values 0.977 | S. cerevisiae deletion strains, locus YDR069C, strain doa4, hits give low values 1.01 | S. cerevisiae deletion strains, locus YDR101C, strain arx1, hits give low values 1 | S. cerevisiae deletion strains, locus YDR137W, strain rgp1, hits give low values 1 | S. cerevisiae deletion strains, locus YDR150W, strain NUM1, hits give low values 0.993 | S. cerevisiae deletion strains, locus YDR159W, strain sac3, hits give low values 1.08 | S. cerevisiae deletion strains, locus YDR162C, strain NBP2, hits give low values 1.05 | S. cerevisiae deletion strains, locus YDR195W, strain ref2 1.01 | S. cerevisiae deletion strains, locus YDR297W, strain sur2, hits give low values 1.02 | S. cerevisiae deletion strains, locus YDR318W, strain mcm21, hits give low values 1 | S. cerevisiae deletion strains, locus YDR334W, strain swr1, hits give low values 0.991 | S. cerevisiae deletion strains, locus YDR335W, strain msn5, hits give low values 0.996 | S. cerevisiae deletion strains, locus YDR388W, hits give low values 0.994 | S. cerevisiae deletion strains, locus YDR392W, strain spt3, hits give low values 0.93 | S. cerevisiae deletion strains, locus YDR502C, strain sam2, hits give low values 1.01 | S. cerevisiae deletion strains, locus YEL003W, strain gim4, hits give low values 1 | S. cerevisiae deletion strains, locus YEL037C, strain rad23, hits give low values 0.986 | S. cerevisiae deletion strains, locus YEL061C, strain CIN8 (second series), hits give low values 0.998 | S. cerevisiae deletion strains, locus YER015W, strain faa2, hits give low values 0.998 | S. cerevisiae deletion strains, locus YER016W, strain bim1, hits give low values 1.01 | S. cerevisiae deletion strains, locus YER110C, hits give low values 1.01 | S. cerevisiae deletion strains, locus YER111C, strain swi4, hits give low values 1 | S. cerevisiae deletion strains, locus YER155C, strain BEM2 (second series), hits give low values 1.06 | S. cerevisiae deletion strains, locus YER155C, strain BEM2, hits give low values 0.976 | S. cerevisiae deletion strains, locus YER167W, strain BCK2, hits give low values 0.997 | S. cerevisiae deletion strains, locus YFR010W, strain ubp6, hits give low values 0.996 | S. cerevisiae deletion strains, locus YGL078C, strain dbp3, hits give low values 1.04 | S. cerevisiae deletion strains, locus YGL086W, strain mad1, hits give low values 1.01 | S. cerevisiae deletion strains, locus YGL167C, strain pmr1, hits give low values 0.993 | S. cerevisiae deletion strains, locus YGL173C, strain kem1, hits give low values 1.02 | S. cerevisiae deletion strains, locus YGL227W, strain vid30, hits give low values 0.999 | S. cerevisiae deletion strains, locus YGL240W, strain doc1, hits give low values 1.02 | S. cerevisiae deletion strains, locus YGL248W, strain PDE1, hits give low values 1.03 | S. cerevisiae deletion strains, locus YGL253W, strain hxk2, hits give low values 1 | S. cerevisiae deletion strains, locus YGR078C, strain PAC10, hits give low values 0.987 | S. cerevisiae deletion strains, locus YGR135W, strain pre9, hits give low values 1.03 | S. cerevisiae deletion strains, locus YGR252W, strain gcn5, hits give low values 1.05 | S. cerevisiae deletion strains, locus YHR013C, strain ard1, hits give low values 0.974 | S. cerevisiae deletion strains, locus YHR027C, strain rpn1, hits give low values 0.981 | S. cerevisiae deletion strains, locus YHR030C, strain SLT2, hits give low values 0.989 | S. cerevisiae deletion strains, locus YHR079C, strain IRE1 (second series), hits give low values 1.01 | S. cerevisiae deletion strains, locus YHR079C, strain IRE1, hits give low values 1 | S. cerevisiae deletion strains, locus YHR094C, strain hxt1, hits give low values 1 | S. cerevisiae deletion strains, locus YHR129C, strain ARP1, hits give low values 1 | S. cerevisiae deletion strains, locus YHR142W, strain chs7, hits give low values 0.982 | S. cerevisiae deletion strains, locus YHR200W, strain rpn10, hits give low values 0.998 | S. cerevisiae deletion strains, locus YIL066C, strain RNR3, hits give low values 1 | S. cerevisiae deletion strains, locus YIL073C, strain SPO22, hits give low values 1.06 | S. cerevisiae deletion strains, locus YIL125W, strain kgd1, hits give low values 0.995 | S. cerevisiae deletion strains, locus YIR030C, strain dcg1, hits give low values 1.01 | S. cerevisiae deletion strains, locus YJL092W, strain hpr5, hits give low values 0.988 | S. cerevisiae deletion strains, locus YJL095W, strain BCK1 (second series), hits give low values 1 | S. cerevisiae deletion strains, locus YJL095W, strain BCK1, hits give low values 1.05 and 0.977 | S. cerevisiae deletion strains, locus YJL115W, strain asf1, hits give low values 0.977 | S. cerevisiae deletion strains, locus YJL129C, strain trk1, hits give low values 1.01 | S. cerevisiae deletion strains, locus YJL134W, strain LCB3, hits give low values 0.994 | S. cerevisiae deletion strains, locus YJL154C, strain vps35, hits give low values 0.985 | S. cerevisiae deletion strains, locus YJL164C, strain tpk1, hits give low values 0.965 | S. cerevisiae deletion strains, locus YJL166W, strain qcr8, hits give low values 1.01 | S. cerevisiae deletion strains, locus YJL168C, strain set2, hits give low values 1.01 | S. cerevisiae deletion strains, locus YJL187C, strain SWE1 (second series), hits give low values 1.04 | S. cerevisiae deletion strains, locus YJL187C, strain SWE1, hits give low values 1.02 | S. cerevisiae deletion strains, locus YJR043C, strain POL32, hits give low values 0.99 | S. cerevisiae deletion strains, locus YJR066W, strain TOR1, hits give low values 0.886 | S. cerevisiae deletion strains, locus YKL009W, strain mrt4, hits give low values 1.04 | S. cerevisiae deletion strains, locus YKL068W, hits give low values 0.996 | S. cerevisiae deletion strains, locus YKL085W, strain MDH1 (second series), hits give low values 1.01 | S. cerevisiae deletion strains, locus YKL085W, strain MDH1, hits give low values 1.01 | S. cerevisiae deletion strains, locus YKL160W, strain elf1, hits give low values 0.977 | S. cerevisiae deletion strains, locus YKL190W, strain CNB1, hits give low values 1 | S. cerevisiae deletion strains, locus YKR001C, strain vps1, hits give low values 1.02 | S. cerevisiae deletion strains, locus YKR026C, strain gcn3, hits give low values 0.993 | S. cerevisiae deletion strains, locus YKR091W, strain srl3, hits give low values 0.99 | S. cerevisiae deletion strains, locus YLL001W, strain dnm1, hits give low values 1 | S. cerevisiae deletion strains, locus YLL026W, hits give low values 1 | S. cerevisiae deletion strains, locus YLL041C, strain sdh2, hits give low values 0.984 | S. cerevisiae deletion strains, locus YLR027C, strain aat2, hits give low values 1.01 | S. cerevisiae deletion strains, locus YLR039C, strain RIC1, hits give low values 1.1 | S. cerevisiae deletion strains, locus YLR058C, strain SHM2, hits give low values 1.02 | S. cerevisiae deletion strains, locus YLR102C, strain apc9, hits give low values 1 | S. cerevisiae deletion strains, locus YLR113W, strain HOG1, hits give low values 0.978 | S. cerevisiae deletion strains, locus YLR221C, strain rsa3, hits give low values 1.04 | S. cerevisiae deletion strains, locus YLR258W, strain gsy2, hits give low values 1.02 | S. cerevisiae deletion strains, locus YLR262C, strain YPT6 (second series), hits give low values 0.995 | S. cerevisiae deletion strains, locus YLR262C, strain YPT6, hits give low values 1.12 | S. cerevisiae deletion strains, locus YLR268W, strain sec22, hits give low values 0.999 | S. cerevisiae deletion strains, locus YLR320W, strain mms22, hits give low values 1.06 | S. cerevisiae deletion strains, locus YLR342W, strain FKS1, hits give low values 1.01 | S. cerevisiae deletion strains, locus YLR357W, strain rsc2, hits give low values 0.968 | S. cerevisiae deletion strains, locus YLR370C, strain arc18, hits give low values 1 | S. cerevisiae deletion strains, locus YLR371W, strain rom2, hits give low values 1.01 | S. cerevisiae deletion strains, locus YLR384C, strain iki3, hits give low values 0.999 | S. cerevisiae deletion strains, locus YLR418C, strain cdc73, hits give low values 1.03 | S. cerevisiae deletion strains, locus YML016C, strain PPZ1, hits give low values 1.01 | S. cerevisiae deletion strains, locus YML032C, strain rad52, hits give low values 0.999 | S. cerevisiae deletion strains, locus YML120C, strain ndi1, hits give low values 0.977 | S. cerevisiae deletion strains, locus YML124C, strain tub3, hits give low values 1.01 | S. cerevisiae deletion strains, locus YMR058W, strain fet3, hits give low values 1 | S. cerevisiae deletion strains, locus YMR078C, strain ctf18, hits give low values 1 | S. cerevisiae deletion strains, locus YMR125W, strain sto1, hits give low values 0.923 | S. cerevisiae deletion strains, locus YMR129W, hits give low values 0.996 | S. cerevisiae deletion strains, locus YMR205C, strain PFK2, hits give low values 0.975 | S. cerevisiae deletion strains, locus YMR223W, strain ubp8, hits give low values 1.02 | S. cerevisiae deletion strains, locus YMR231W, strain pep5, hits give low values 1.01 | S. cerevisiae deletion strains, locus YMR307W, strain GAS1, hits give low values 1.03 | S. cerevisiae deletion strains, locus YNL067W, strain RPL9B, hits give low values 1.03 | S. cerevisiae deletion strains, locus YNL071W, strain lat1, hits give low values 0.998 | S. cerevisiae deletion strains, locus YNL183C, strain NPR1, hits give low values 0.923 | S. cerevisiae deletion strains, locus YNL209W, strain ssb2, hits give low values 0.992 | S. cerevisiae deletion strains, locus YNL233W, strain BNI4, hits give low values 1.01 | S. cerevisiae deletion strains, locus YNL248C, strain rpa49, hits give low values 0.924 | S. cerevisiae deletion strains, locus YNL250W, strain rad50, hits give low values 1.03 | S. cerevisiae deletion strains, locus YNL271C, strain bni1, hits give low values 1.03 | S. cerevisiae deletion strains, locus YNL298W, strain CLA4, hits give low values 0.992 | S. cerevisiae deletion strains, locus YNL307C, strain MCK1, hits give low values 1.01 | S. cerevisiae deletion strains, locus YNL322C, strain KRE1 (second series), hits give low values 0.997 | S. cerevisiae deletion strains, locus YNR049C, strain mso1, hits give low values 0.979 | S. cerevisiae deletion strains, locus YNR052C, strain pop2, hits give low values 1.01 | S. cerevisiae deletion strains, locus YOL012C, strain htz1 0.651 | S. cerevisiae deletion strains, locus YOL147C, strain pex11, hits give low values 1 | S. cerevisiae deletion strains, locus YOR001W, strain rrp6, hits give low values 1.03 | S. cerevisiae deletion strains, locus YOR061W, strain CKA2, hits give low values 1.01 | S. cerevisiae deletion strains, locus YOR069W, strain VPS5, hits give low values 1 | S. cerevisiae deletion strains, locus YOR070C, strain gyp1, hits give low values 1.02 | S. cerevisiae deletion strains, locus YOR080W, strain dia2, hits give low values 1.02 | S. cerevisiae deletion strains, locus YOR083W, strain WHI5, hits give low values 0.97 | S. cerevisiae deletion strains, locus YOR106W, strain vam3, hits give low values 0.937 | S. cerevisiae deletion strains, locus YOR136W, strain idh2, hits give low values 1.03 | S. cerevisiae deletion strains, locus YOR144C, strain elg1, hits give low values 1 | S. cerevisiae deletion strains, locus YOR184W, strain ser1, hits give low values 0.996 | S. cerevisiae deletion strains, locus YOR231W, strain MKK1, hits give low values 0.994 | S. cerevisiae deletion strains, locus YOR265W, strain rbl2, hits give low values 0.996 | S. cerevisiae deletion strains, locus YOR270C, strain vph1, hits give low values 0.991 | S. cerevisiae deletion strains, locus YOR290C, strain snf2, hits give low values 0.919 | S. cerevisiae deletion strains, locus YOR316C, strain cot1, hits give low values 1.01 | S. cerevisiae deletion strains, locus YPL051W, strain arl3, hits give low values 1.03 | S. cerevisiae deletion strains, locus YPL078C, strain atp4, hits give low values 0.952 | S. cerevisiae deletion strains, locus YPL106C, strain sse1, hits give low values 0.972 | S. cerevisiae deletion strains, locus YPL240C, strain hsp82, hits give low values 1.01 | S. cerevisiae deletion strains, locus YPL256C, strain CLN2, hits give low values 0.975 | S. cerevisiae deletion strains, locus YPR119W, strain clb2, hits give low values 1.01 | S. cerevisiae deletion strains, locus YPR141C, strain kar3, hits give low values 1.01 | S. cerevisiae deletion strains, locus YPR163C, strain tif3, hits give low values 1.02 | S. cerevisiae deletion strains, locus YPR167C, strain met16, hits give low values 1.01 | S. cerevisiae deletion strains, strain wtn01, hits give low values 1 | S. cerevisiae strains, strain wild type, hits give low values 1

Reference: PubChem BioAssay AID1159580 (chemical genetic matrix, 2015)
